WRN helicase inh: qHTS for Inhibitors of WRN Helicase. Bifunctional 3'-5' exonuclease/ATP-dependent helicase WRN (Homo sapiens), Q14191. WRN helicase unwinding, fluorescent forked duplex, kinetic. Potency, µM (highest dose often 114 µM), without a hit: at the top dose activity change, negative = inhibition, actives largely listed as inhibitors. 0.46% of 360,000 active. AID 651768, 2012; note: potency is the fitted concentration of half-maximal effect; % is set by controls: 0 for no effect and ±100 for the full control effect; nearly all actives have a fitted effect of over 55% in size
Target sequence (Q14191 whole entry, looked up): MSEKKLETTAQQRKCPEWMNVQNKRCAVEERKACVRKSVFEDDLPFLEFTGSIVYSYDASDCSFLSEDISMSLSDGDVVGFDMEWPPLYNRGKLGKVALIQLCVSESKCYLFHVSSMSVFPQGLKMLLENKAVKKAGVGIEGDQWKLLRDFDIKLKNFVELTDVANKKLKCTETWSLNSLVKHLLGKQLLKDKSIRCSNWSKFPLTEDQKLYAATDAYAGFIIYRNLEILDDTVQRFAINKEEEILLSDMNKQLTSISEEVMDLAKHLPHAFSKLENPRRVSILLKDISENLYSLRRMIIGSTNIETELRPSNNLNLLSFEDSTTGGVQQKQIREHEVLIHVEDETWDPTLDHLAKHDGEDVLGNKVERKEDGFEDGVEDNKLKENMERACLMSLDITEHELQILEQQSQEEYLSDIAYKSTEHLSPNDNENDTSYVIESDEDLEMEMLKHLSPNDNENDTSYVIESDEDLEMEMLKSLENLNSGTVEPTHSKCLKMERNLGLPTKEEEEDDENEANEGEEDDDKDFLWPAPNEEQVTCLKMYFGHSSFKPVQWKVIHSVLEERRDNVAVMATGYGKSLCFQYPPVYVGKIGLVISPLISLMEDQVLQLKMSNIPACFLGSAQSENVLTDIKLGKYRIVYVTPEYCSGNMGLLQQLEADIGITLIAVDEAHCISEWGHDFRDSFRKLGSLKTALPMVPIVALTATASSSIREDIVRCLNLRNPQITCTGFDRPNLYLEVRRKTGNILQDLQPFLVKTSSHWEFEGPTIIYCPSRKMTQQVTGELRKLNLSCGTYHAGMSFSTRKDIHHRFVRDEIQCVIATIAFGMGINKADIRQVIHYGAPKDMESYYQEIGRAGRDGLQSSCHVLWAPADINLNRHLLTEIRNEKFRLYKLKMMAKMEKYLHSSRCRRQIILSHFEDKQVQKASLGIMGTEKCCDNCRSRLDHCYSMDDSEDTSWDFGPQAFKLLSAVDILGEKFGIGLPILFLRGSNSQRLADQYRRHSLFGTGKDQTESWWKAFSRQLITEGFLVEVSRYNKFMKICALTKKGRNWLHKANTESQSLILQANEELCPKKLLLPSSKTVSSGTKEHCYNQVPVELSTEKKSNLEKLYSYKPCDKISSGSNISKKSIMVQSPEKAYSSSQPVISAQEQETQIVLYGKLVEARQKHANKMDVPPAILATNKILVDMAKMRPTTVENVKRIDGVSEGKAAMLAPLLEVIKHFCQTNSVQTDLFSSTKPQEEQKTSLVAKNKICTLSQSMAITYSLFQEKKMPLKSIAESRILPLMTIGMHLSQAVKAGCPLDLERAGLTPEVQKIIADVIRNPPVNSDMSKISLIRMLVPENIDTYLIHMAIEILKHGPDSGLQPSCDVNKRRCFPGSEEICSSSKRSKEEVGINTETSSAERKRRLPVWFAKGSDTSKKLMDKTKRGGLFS
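Primary qHTS, 1536-well format. 20 nM WRN + compound, 15 min RT; start with 100 nM forked fluorophore/quencher duplex, 2 mM ATP (final); kinetic read ex 525/em 598 nm.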
FEN1 inh: qHTS Assay for the Inhibitors of Human Flap endonuclease 1 (FEN1) | Potency, µM (top dose mostly 114 µM), for the others: at the top dose activity change, negative = inhibition, hits mostly inhibitors | AID 588795, 2011 | P39748 | 0.35% of 390,000 active | Recombinant FEN1 flap cleavage, fluorescence, 15 min; note: potency is the fitted concentration of half-maximal effect; % is set by controls: 0 for no effect and ±100 for the full control effect; nearly all actives have a fitted effect of over 65% in size
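With each library titrated from low to high concentration, compounds met 10 nM FEN1 for 15 min at room temperature before 50 nM substrate was added; readings at 0 and 15 min fed four-parameter Hill curve fits.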
Pol kappa inh-1: qHTS for Inhibitors of Polymerase Kappa | purified Pol kappa, fluorescent DNA synthesis assay, 10 min | Potency, µM (highest dose often 107 µM), inactives show at the highest dose activity, negative = inhibition, usual class: inhibitors | 0.53% of 400,000 active | AID 588579, 2011; note: potency is the fitted concentration of half-maximal effect; % is set by controls: 0 for no effect and ±100 for the full control effect
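Pol kappa 10 nM + cpd, 15 min RT; start w/ substrate 50 nM final; fluorescence kinetic read, 0 and 10 min. Neg ctrl: buffer, no enzyme.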
Pol eta inh-1: qHTS for Inhibitors of Polymerase Eta. DNA polymerase eta (Homo sapiens), Q9Y253. recombinant Pol eta, fluorescent DNA replication assay. Potency, µM (highest dose often 114 µM), for the others: at the top dose activity change, negative = inhibition, hits mostly inhibitors. 1.2% of 390,000 active. AID 588591, 2011; note: potency is the fitted concentration of half-maximal effect; % is set by controls: 0 for no effect and ±100 for the full control effect
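Pol eta (10 nM) was preincubated with compounds for 15 min at room temperature, after which fluorescent replication substrate (50 nM final) was added to start the reaction. Fluorescence was read kinetically at 0 and 10 min.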
POLB inh: qHTS Assay for Inhibitors of DNA Polymerase Beta. P06746. Pol beta primer extension/strand displacement, fluorescence kinetic. Potency, µM (doses to about 114 µM), for the others: top-dose activity change, negative = inhibition, usual class: inhibitors. 1.3% of 340,000 active. AID 485314, 2010; note: potency is the fitted concentration of half-maximal effect; % is set by controls: 0 for no effect and ±100 for the full control effect
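Pol beta (10 nM) and compounds were preincubated 15 min at room temperature, then 50 nM substrate (final) started primer extension/strand displacement. Reads were taken at 0 and 10 min; concentration-response data were fitted to a four-parameter Hill equation.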
POLI inh: qHTS for Inhibitors of Polymerase Iota | DNA polymerase iota (Homo sapiens), Q9UNA4 | Pol iota fluorescent replication assay, 10 min | Potency, µM (top dose mostly 115 µM), inactives show at the top dose activity, negative = inhibition, usual class: inhibitors | 1% of 390,000 active; note: potency is the fitted concentration of half-maximal effect
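Fluorescent replication assay read twice, at 0 min and 10 min after adding 50 nM (final) substrate. Enzyme (10 nM) and compounds were first incubated 15 min at room temperature; enzyme-free buffer wells were negative controls.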
GALK confirm: Confirmation Assay for Inhibitors of Human Galactokinase (GALK); shares compounds with Pol eta inh-1; purified GALK, Kinase-Glo ATP depletion luminescence; Potency, µM (highest dose often 115 µM), for inactives: top-dose activity, negative = inhibition, most hits filed as inhibitors; 70% of 150 active; AID 2015, 2009
GALK redox cs: Confirmatory Assay for Inhibitors of Human Galactokinase (GALK): Phenol-HRP redox assay counterscreen. AID 2035, 2009. 40% of 150 active. shares compounds with Pol eta inh-1. Potency, µM (highest dose often 115 µM), for inactives: at the top dose activity change, negative = H2O2 signal, most hits filed as inhibitors. Phenol red-HRP H2O2 redox cycling, absorbance 600 nm
HEK293 viability: Secondary Assay for Inhibitors of Human Galactokinase (GALK): HEK-293 Cell Viability Assay; AID 2547, 2010; shares compounds with Pol eta inh-1; HEK-293 viability, ATP luminescence (CellTiter-Glo), 24/48 h; 10% of 170 active; Potency, µM (titrated, usually from 46.1 µM), without a hit: at the top dose activity change, negative = cytotoxicity, hits mostly inhibitors; note: potency is the fitted concentration of half-maximal effect; % is set by controls: 0 for no effect and ±100 for the full control effect
Pol kappa inh-2: qHTS for Inhibitors of Polymerase Kappa: Confirmatory Assay for Cherry-picked Compounds. shares compounds with Pol eta inh-1. purified Pol-kappa, fluorescent strand-displacement substrate. Potency, µM, hits mostly inhibitors. 76% of 920 active. AID 720501, 2013; note: potency is the fitted concentration of half-maximal effect
Pol eta inh-2: qHTS for Inhibitors of Polymerase Eta: Confirmatory Assay for Cherry-picked Compounds | 64% of 2,600 active | AID 720502, 2013 | Potency, µM, most hits filed as inhibitors | Pol eta primer extension, TAMRA/BHQ fluorescence, 10 min | shares compounds with Pol eta inh-1; note: potency is the fitted concentration of half-maximal effect
Numbers without * were called inactive; [ ] = remark or other dose. In the library only some 2.4% were active in any assay of this set; here they are far more common. Calls come from the whole dose curve; as a rule, active = well fitted curve in the direction sought with a large enough effect; inconclusive = small, poorly fitted or top-dose-only effect, or another doubt; inactive = no such curve, though single readings can be large; an effect the other way counts as inactive or inconclusive.

What do the screens show for `Oc1ccccc1C1C=C(c2ccc3c(c2)OCO3)NC(c2cccc(Cl)c2)N1` (stereo unspecified)?
FEN1 inh: -18%; Pol kappa inh-1: -11%; POLI inh: inconclusive

How did CN(C)c1ccc(/C=C/c2ccnc3ccccc23)cc1 do in these assays?
FEN1 inh: -23%; Pol kappa inh-1: -8%; POLI inh: 26%

What do the screens show for `CCn1c(CSc2ncn[nH]2)nc2cc(C(=O)O)ccc21`?
WRN helicase inh: -24%; FEN1 inh: 1%; Pol kappa inh-1: 4%; Pol eta inh-1: 3%; POLB inh: 8%; POLI inh: 16%

Results for COc1ccc(/C=C/C(=O)NC(=S)Nc2ccc(S(=O)(=O)Nc3ccc(OC)nn3)cc2)cc1 ?
WRN helicase inh: -20%[57.1 µM]; FEN1 inh: -12%; Pol kappa inh-1: -11%; Pol eta inh-1: 56µM*; POLB inh: 1%; POLI inh: -3%; Pol eta inh-2: inconclusive

Results for CCc1ccccc1N(C)C(=O)c1cn(CC(C)C)c(=O)c2cc(OC)c(OC)cc12 ?
FEN1 inh: 11%; Pol kappa inh-1: 9%; Pol eta inh-1: -11%; POLB inh: 20%; POLI inh: 0%

What do the screens show for `Cc1c(C(=O)N2CCCC2)oc2ccc(Br)cc12`?
WRN helicase inh: -4%[11.6 µM]; FEN1 inh: 9%; Pol kappa inh-1: -41%; Pol eta inh-1: 50µM*; POLB inh: inconclusive; POLI inh: inconclusive; Pol eta inh-2: inconclusive

What do the screens show for `CN(C)c1ccc(/C=C/c2ccnc3c(Cl)cccc23)cc1`?
FEN1 inh: -21%; Pol kappa inh-1: -33%; POLI inh: -10%

What do the screens show for `COc1ccc(OC)c(NC(=O)CSc2nc(-c3ccccc3C)nc3cc(=O)[nH]n23)c1`?
FEN1 inh: -6%; Pol kappa inh-1: -3%; Pol eta inh-1: -22%; POLB inh: 4%; POLI inh: 11%

Results for Cc1ccc2c(CC(=O)OCC(=O)N(CC(C)C)c3c(N)n(Cc4ccccc4)c(=O)[nH]c3=O)coc2c1 ?
WRN helicase inh: -35%; FEN1 inh: -3%; Pol kappa inh-1: inconclusive; Pol eta inh-1: 20µM*; POLI inh: 25µM*; Pol eta inh-2: 38*

What do the screens show for `COc1cccc(NC(=S)NC(=O)/C=C/c2ccco2)c1`?
WRN helicase inh: inconclusive; FEN1 inh: -9%; Pol kappa inh-1: inconclusive; Pol eta inh-1: 45µM*; POLB inh: 40µM*; POLI inh: 28µM*; Pol kappa inh-2: 17*; Pol eta inh-2: 48*

Results for CCOc1ccc2nc(SCC(=O)NC(=O)NCc3ccco3)sc2c1 ?
WRN helicase inh: -4%; FEN1 inh: -3%; Pol kappa inh-1: 0%; Pol eta inh-1: -9%; POLB inh: 24%; POLI inh: 0%

How did Oc1ccc(/C=N/n2c(COc3ccccc3)n[nH]c2=S)cc1O do in these assays?
WRN helicase inh: inconclusive; FEN1 inh: 3%; Pol kappa inh-1: 20µM*; Pol eta inh-1: inconclusive; POLB inh: 6.3µM*; POLI inh: 6.3µM*; Pol eta inh-2: 17*

Results for Cc1c(Cl)cnc(NC(=O)COC(=O)CNC(=O)c2ccccc2)c1Cl ?
WRN helicase inh: -6%[11.6 µM]; FEN1 inh: -22%; Pol kappa inh-1: -31%; Pol eta inh-1: 50µM*; POLI inh: -16%; Pol kappa inh-2: inconclusive; Pol eta inh-2: inconclusive

What do the screens show for `CCCn1c(CCC(=O)Nc2cc(Cl)c(OC)cc2OC)nc2cccnc21`?
FEN1 inh: 14%; Pol kappa inh-1: -7%; Pol eta inh-1: 0%; POLB inh: 5%; POLI inh: 45%

What do the screens show for `COc1cc(C(CC(=O)N2CCCC2)c2c(OC)cc(OC)c3c(-c4ccccc4)cc(=O)oc23)cc(OC)c1OC` (stereo unspecified)?
WRN helicase inh: -3%[11.6 µM]; FEN1 inh: -94%; Pol kappa inh-1: inconclusive; Pol eta inh-1: 40µM*; POLB inh: 45µM*; POLI inh: inconclusive; Pol eta inh-2: inconclusive

What do the screens show for `Cc1nnc(NC(=O)c2cc(-c3ccncc3)nc3c(C)cccc23)s1`?
WRN helicase inh: -11%; FEN1 inh: -22%; Pol kappa inh-1: -11%; Pol eta inh-1: 45µM*; POLB inh: 7%; POLI inh: 79µM*; Pol eta inh-2: 67*

What do the screens show for `CC(=O)Nc1ccc(NC(=O)CSc2nnc(NC(=O)c3ccc(Br)o3)s2)cc1`?
WRN helicase inh: 56µM*; FEN1 inh: -34%; Pol kappa inh-1: -29%; Pol eta inh-1: 14µM*; POLB inh: 50µM*; POLI inh: inconclusive; Pol kappa inh-2: inconclusive; Pol eta inh-2: inconclusive

Results for Cc1ccccc1CN1CCc2nc(Nc3ccc4c(c3)OCCO4)ncc2C1 ?
FEN1 inh: -5%; Pol kappa inh-1: 5%[60.1 µM]; POLB inh: -11%; POLI inh: -2%
